Compound activity from PubChem.
ADAM10 inh: inhibits human ADAM10 | recombinant ADAM10, EDANS/DABCYL FRET peptide cleavage, 3 h | AID 720582 | 370,000 tested, 0.62% active | inhibition, % at 7 µM | O14672;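 active = inhibition above a per-campaign cutoff equal to the mean of compounds falling between control-based bounds plus 3 SD, cut at about 20% in these data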;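 also: 0% = DMSO wells while the 100% control is not disclosed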
KLK7 zymogen act: activators of human kallikrein-7 zymogen; P49862; purified proKLK7, EDANS-DABCYL substrate fluorescence; 100% is mature enzyme control, 0% vehicle; activation, % at 7 µM; 370,000 tested, 0.9% active; AID 652039;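 active = activation above the mean of all tested compounds plus 3 SD, computed per campaign excluding outliers beyond control limits, cut at about 13% in these data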
ADAM17 inh: ADAM17 inhibition, QFRET primary screen | P78536 | recombinant ADAM17, EDANS/DABCYL FRET peptide cleavage | inhibition, % at 6.95 µM | 370,000 tested, 0.83% active | AID 720648;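 active = inhibition above the mean of compounds lying between control limits plus 3 SD, set per campaign, cut at about 8.5% in these data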;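 also: 0% = DMSO-only wells as the low control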
PLC-gamma1 inh: blocks human PLC-gamma1 enzyme activity; 370,000 tested, 0.84% active; inhibition, % at 12.2 µM; purified PLC-gamma1, fluorogenic substrate, fluorescence; AID 720700; P19174; in the data active = inhibition above about 9.5%
PLC-beta3 inh: inhibitors of human phospholipase C beta3. Purified PLC-beta3, fluorogenic substrate, fluorescence. inhibition, % at 12.2 µM. 370,000 tested, 0.18% active; in the data active = inhibition above about 11%;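 also: 0% = median of compound wells on plate and 100% = full blocker control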
Target sequence (Q01970 whole entry, looked up): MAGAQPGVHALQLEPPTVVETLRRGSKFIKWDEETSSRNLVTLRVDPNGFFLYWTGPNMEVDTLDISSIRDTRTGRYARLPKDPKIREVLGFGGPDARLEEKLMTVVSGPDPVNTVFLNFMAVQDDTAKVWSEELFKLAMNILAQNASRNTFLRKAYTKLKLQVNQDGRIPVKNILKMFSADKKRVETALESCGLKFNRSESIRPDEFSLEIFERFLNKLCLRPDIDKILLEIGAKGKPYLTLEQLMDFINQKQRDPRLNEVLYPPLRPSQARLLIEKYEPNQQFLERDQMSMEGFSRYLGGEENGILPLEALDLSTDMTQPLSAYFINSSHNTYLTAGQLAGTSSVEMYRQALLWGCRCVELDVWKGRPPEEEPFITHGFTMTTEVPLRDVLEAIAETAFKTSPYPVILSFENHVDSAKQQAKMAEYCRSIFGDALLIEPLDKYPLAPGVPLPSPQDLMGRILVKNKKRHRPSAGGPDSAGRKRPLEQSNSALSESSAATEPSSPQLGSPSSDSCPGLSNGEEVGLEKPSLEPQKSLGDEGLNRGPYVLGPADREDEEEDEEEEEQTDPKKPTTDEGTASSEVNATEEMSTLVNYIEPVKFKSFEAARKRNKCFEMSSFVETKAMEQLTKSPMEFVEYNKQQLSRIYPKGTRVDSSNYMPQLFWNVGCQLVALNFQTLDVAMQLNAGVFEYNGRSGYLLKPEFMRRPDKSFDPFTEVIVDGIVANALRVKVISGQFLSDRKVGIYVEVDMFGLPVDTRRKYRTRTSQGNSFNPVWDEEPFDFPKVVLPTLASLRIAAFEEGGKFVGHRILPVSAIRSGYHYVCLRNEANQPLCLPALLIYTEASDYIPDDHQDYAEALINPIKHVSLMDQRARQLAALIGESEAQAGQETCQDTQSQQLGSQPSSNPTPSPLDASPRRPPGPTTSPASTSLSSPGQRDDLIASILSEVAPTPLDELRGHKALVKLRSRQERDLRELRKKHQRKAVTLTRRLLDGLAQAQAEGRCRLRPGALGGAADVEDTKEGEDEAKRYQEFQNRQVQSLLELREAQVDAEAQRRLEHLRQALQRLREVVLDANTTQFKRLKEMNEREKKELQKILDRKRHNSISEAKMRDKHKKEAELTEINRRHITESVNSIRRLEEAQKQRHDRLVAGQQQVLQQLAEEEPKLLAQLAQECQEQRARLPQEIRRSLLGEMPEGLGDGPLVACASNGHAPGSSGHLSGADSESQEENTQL
ADAM10 confirm: confirmation of inhibitors of human ADAM10; shares compounds with ADAM10 inh; ADAM10 QFRET peptide cleavage, EDANS fluorescence; inhibition, % at 6.95 µM; 2,100 tested, 1% active;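 active = inhibition above about 20% chosen separately for each screening run, limit read from the data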;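 also: 0% = DMSO wells and 100% = marimastat wells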
ADAM17 ctr: ADAM17 inhibition, counter-screen for ADAM10 exosite hits; AID 743214; 2,100 tested, 0.5% active; inhibition, % at 6.95 µM; shares compounds with ADAM10 inh; ADAM17 QFRET peptide cleavage, EDANS fluorescence;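 active = mean triplicate inhibition above the solvent-only control wells' mean plus 3 SD, cut at about 12% in these data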;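 also: 0% = DMSO wells and 100% = marimastat wells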
ADAM10 ctr: ADAM10 inhibition, counter-screen for ADAM17 exosite hits; 2,900 tested, 47% active; shares compounds with ADAM17 inh; inhibition, % at 6.95 µM; recombinant ADAM10, EDANS/DABCYL FRET peptide cleavage, 3 h;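 active = mean inhibition over the triplicate runs exceeds the activity threshold set in the earlier primary screen, cut at about 20% in these data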;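 also: 0% = DMSO wells and 100% = marimastat wells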
ADAM17 confirm: human ADAM17 inhibition, confirmation; shares compounds with ADAM17 inh; recombinant ADAM17, EDANS/DABCYL QFRET peptide cleavage; 2,900 tested, 65% active; inhibition, % at 6.95 µM;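 active = mean inhibition across replicates above the hit cutoff set in the primary screen, cut at about 8.5% in these data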;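 also: 0% = DMSO wells and 100% = marimastat wells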
* hit, by the source's call. The list is not random: actives were taken first. Their share in the collection is about 2.9%.

COc1nccnc1NS(=O)(=O)c1ccc(NC(=S)NC(=O)/C=C/c2ccc(F)cc2)cc1 was read as ADAM10 inh 24*, KLK7 zymogen act 0, ADAM17 inh 10*, PLC-gamma1 inh 4, PLC-beta3 inh -2, ADAM10 confirm -2, ADAM17 ctr 0, ADAM10 ctr 8 and ADAM17 confirm 7.
C[C@H](NC(=O)c1nc[nH]c1C(=O)N[C@@H](Cc1ccccc1)C(=O)OC(C)(C)C)C(=O)OCc1ccccc1 was read as ADAM10 inh 25*, KLK7 zymogen act 1, ADAM17 inh 10*, PLC-gamma1 inh 5, PLC-beta3 inh 9, ADAM10 confirm 9, ADAM17 ctr 4, ADAM10 ctr 38* and ADAM17 confirm 25*.
For CCOC(=O)CC[C@H]1CC[C@]2(CCCN(Cc3ccccc3)C2)O1 the results were ADAM10 inh -10, KLK7 zymogen act -1, ADAM17 inh -5, PLC-gamma1 inh 3 and PLC-beta3 inh -3.
Cc1coc2c(C)c3oc(=O)c(CCC(=O)NCCCN4CCCC4=O)c(C)c3cc12 was read as ADAM10 inh -269, KLK7 zymogen act 5, ADAM17 inh -68, PLC-gamma1 inh -155 and PLC-beta3 inh -204.
`COc1cccc(Nc2ncccc2C(=O)Nc2ccccc2)c1` gave ADAM10 inh 29*, KLK7 zymogen act 0, ADAM17 inh 19*, PLC-gamma1 inh 6, PLC-beta3 inh 8, ADAM10 confirm 2, ADAM17 ctr 1, ADAM10 ctr 11 and ADAM17 confirm 8.
O=C(Nc1ccc2c(c1)OCCO2)c1cccc(Cl)c1 was read as ADAM10 inh 8, KLK7 zymogen act 0, ADAM17 inh -2, PLC-gamma1 inh -1 and PLC-beta3 inh -8.
Screening COC(=O)[C@@]12CCCCC3=C1N(CCC3)C(=O)[C@H]2CC(=O)NCc1cccc(C(F)(F)F)c1 returned ADAM10 inh 5, KLK7 zymogen act 0, ADAM17 inh 0, PLC-gamma1 inh 2 and PLC-beta3 inh 3.
O=[N+]([O-])c1ccc(Nc2ccccc2O)c2nonc12 was read as ADAM10 inh 20*, KLK7 zymogen act 2, ADAM17 inh 4, PLC-gamma1 inh -2, PLC-beta3 inh -14, ADAM10 confirm 0 and ADAM17 ctr 0.
For Cc1ccc(/C=N/NC(=O)Cn2cnc3ccccc32)o1 the results were ADAM10 inh 3, KLK7 zymogen act -1, ADAM17 inh 1, PLC-gamma1 inh 0 and PLC-beta3 inh -1.
Screening CC(C1=CCCCC1)c1cnn(C)c1 (stereo not given) returned ADAM10 inh 6, KLK7 zymogen act 0, ADAM17 inh 2, PLC-gamma1 inh 2 and PLC-beta3 inh 0.
`CCC(=O)N(c1ccccc1)C1CCN(C(=O)C(Cc2ccccc2)NC(C)=O)CC1` (stereo not given) gave ADAM10 inh -9, KLK7 zymogen act 0, ADAM17 inh -7, PLC-gamma1 inh 0 and PLC-beta3 inh 1.
COc1cc(CN2CCN(c3cccc(C)c3C)CC2)cc(Br)c1O was read as ADAM10 inh 24*, KLK7 zymogen act 0, ADAM17 inh 9.8*, PLC-gamma1 inh 3, PLC-beta3 inh 8, ADAM10 confirm 3, ADAM17 ctr 2, ADAM10 ctr 22* and ADAM17 confirm 11*.
`O=C(CNc1cccc(S(=O)(=O)N2CCCCC2)c1)Nc1ccc(C(F)(F)F)cc1` gave ADAM10 inh 28*, KLK7 zymogen act 0, ADAM17 inh 10*, PLC-gamma1 inh 7, PLC-beta3 inh 11, ADAM10 confirm 3, ADAM17 ctr 1, ADAM10 ctr 13 and ADAM17 confirm 7.
For O=C(COC(=O)COc1ccc(Br)cc1)NCc1ccc2c(c1)OCO2 the results were ADAM10 inh 1, KLK7 zymogen act 0, ADAM17 inh 3, PLC-gamma1 inh -2 and PLC-beta3 inh -1.
For NC(=O)[C@H]1CC2(CC(c3cccc(NC(=O)CC(c4ccccc4)c4ccccc4)c3)=NO2)CN1C(=O)CC(c1ccccc1)c1ccccc1 (stereo not given in full) the results were ADAM10 inh 31*, KLK7 zymogen act 0, ADAM17 inh 16*, PLC-gamma1 inh 1, PLC-beta3 inh 0, ADAM10 confirm 13, ADAM17 ctr 4, ADAM10 ctr 33* and ADAM17 confirm 19*.
Screening COc1ccc(C2C3C(=O)N(Cc4ccccc4)C(=O)C3ON2c2ccccc2)c(OC)c1OC (stereo not given) returned ADAM10 inh 21*, KLK7 zymogen act 0, ADAM17 inh 11*, PLC-gamma1 inh 7, PLC-beta3 inh 3, ADAM10 confirm 7, ADAM17 ctr 2, ADAM10 ctr 32* and ADAM17 confirm 17*.
O=C(COc1ccc(Br)cc1CO)Nc1ccccc1 was read as ADAM10 inh 2, KLK7 zymogen act -1, ADAM17 inh 2, PLC-gamma1 inh 0 and PLC-beta3 inh 0.
For Cc1cc(OCc2cc(C(=O)N(C)Cc3nonc3C)no2)cc(C)c1Cl the results were ADAM10 inh 28*, KLK7 zymogen act 0, ADAM17 inh 5, PLC-gamma1 inh 3, PLC-beta3 inh -13, ADAM10 confirm 7 and ADAM17 ctr 2.
For COc1cccc(CNC2CCC23CCC(C)CC3)c1 (stereo not given) the results were ADAM10 inh -8, ADAM17 inh -7, PLC-gamma1 inh 2 and PLC-beta3 inh 0.
For O=C(O)c1nn(CCOc2cccc(Cl)c2)c(=O)c2ccccc12 the results were ADAM10 inh 7, KLK7 zymogen act 0, ADAM17 inh 2, PLC-gamma1 inh -1 and PLC-beta3 inh -7.
Screening Cc1noc(C)c1COc1cccc(C(=O)OCCOc2ccc(F)cc2)c1 returned ADAM10 inh 26*, KLK7 zymogen act 1, ADAM17 inh 5, PLC-gamma1 inh 0, PLC-beta3 inh -3, ADAM10 confirm 4 and ADAM17 ctr 1.
